# Results from PubChem BioAssay.
# “And” between values parts separate entries of the source, which are not always exact repeats. Equal entries are not always repeated. The source made the active and inactive calls. Unless noted, no stated cut-off is given here; in the data, active means nuclear beta-catenin stimulation mostly above about 4.2% (no sharp cut-off); inactive means mostly below about 10%.
# Experiments:
# [1] = stimulators of nuclear beta-catenin in C2C12, primary screen, imaging, WNT3A-conditioned medium, mouse C2C12, NPC library (AID 1117326); conditions: stronger effect = higher value
# [2] = stimulators of insulin release from INS-1E, primary screen, cell-based, 5 mM glucose, NPC library (AID 1117329;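 active means compound raises insulin release from rat beta cells at 5 mM glucose, no numeric limit stated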); conditions: rat INS-1E insulin secretion, at 10 µM, stronger effect = higher value
# [3] = glucagon-like peptide 1 release enhancers, primary assay, NCI-H716 cell line, NPC library (AID 1117341;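 active means compound raises GLP1 secretion from the human gut endocrine cells, with no numeric limit stated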); conditions: NCI-H716 cells, at 10 µM, stronger effect = higher value
# [4] = sensitizers of A549 cells to miR-34 induction, primary screen, imaging, A549 dox-inducible miR-34, nuclei and caspase counts (AID 1347080;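 active means compounds whose cell count with miR-34 switched on is under 0.7 times the count with it off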); conditions: A549 miR-34 inducible, Hoechst nuclei count, 48 h
# [5] = target: NAD(+) hydrolase SARM1 (Homo sapiens) (UniProt Q6SZW1); assay: SARM1 TIR NADase inhibitors, cell lysate, NAD-Glo luminescence (AID 1508614;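 active means compound whose remaining NAD level is above about 45 nM, limit read from the data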); conditions: SAM-TIR HEK293T lysate NADase, at 1 µM, stronger effect = higher value
# NAD(+) hydrolase SARM1 (Homo sapiens), sequence (Q6SZW1 whole entry, looked up, the tested form may be a part): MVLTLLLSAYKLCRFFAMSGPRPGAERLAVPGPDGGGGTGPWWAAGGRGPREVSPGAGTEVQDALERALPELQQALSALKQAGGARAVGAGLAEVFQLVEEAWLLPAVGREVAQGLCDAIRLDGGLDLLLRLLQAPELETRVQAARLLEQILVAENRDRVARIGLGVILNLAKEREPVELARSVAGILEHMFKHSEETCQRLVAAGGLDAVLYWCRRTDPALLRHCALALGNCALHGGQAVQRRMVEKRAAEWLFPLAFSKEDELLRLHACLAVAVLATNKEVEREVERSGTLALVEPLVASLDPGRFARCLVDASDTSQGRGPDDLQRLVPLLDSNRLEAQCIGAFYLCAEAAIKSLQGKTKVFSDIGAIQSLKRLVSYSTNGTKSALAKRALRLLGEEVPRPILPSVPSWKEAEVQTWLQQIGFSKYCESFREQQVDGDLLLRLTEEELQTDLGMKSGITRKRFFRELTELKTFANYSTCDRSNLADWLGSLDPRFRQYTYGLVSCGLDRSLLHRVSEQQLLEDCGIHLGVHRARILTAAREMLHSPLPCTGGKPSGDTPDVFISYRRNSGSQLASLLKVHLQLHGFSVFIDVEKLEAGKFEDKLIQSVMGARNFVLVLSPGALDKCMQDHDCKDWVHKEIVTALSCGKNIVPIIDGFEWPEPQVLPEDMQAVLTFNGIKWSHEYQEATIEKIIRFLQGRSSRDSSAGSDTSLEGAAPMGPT
# [6] = target: Mitogen-activated protein kinase 7 (Homo sapiens) (UniProt Q13164); assay: ERK5 transactivation activators in reporter cells, primary screen, cell-based, HTS (AID 1508626;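 active means luciferase signal above three times the same-plate solvent-only control wells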;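 further: luciferase driven by Gal4-ERK5 fusion binding five Gal4 sites before minimal TATA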); conditions: HeLa Gal4-ERK5 transactivation, 18 h, at 5 µM, stronger effect = higher value
# Mitogen-activated protein kinase 7 (Homo sapiens), sequence (Q13164 whole entry, looked up, the tested form may be a part): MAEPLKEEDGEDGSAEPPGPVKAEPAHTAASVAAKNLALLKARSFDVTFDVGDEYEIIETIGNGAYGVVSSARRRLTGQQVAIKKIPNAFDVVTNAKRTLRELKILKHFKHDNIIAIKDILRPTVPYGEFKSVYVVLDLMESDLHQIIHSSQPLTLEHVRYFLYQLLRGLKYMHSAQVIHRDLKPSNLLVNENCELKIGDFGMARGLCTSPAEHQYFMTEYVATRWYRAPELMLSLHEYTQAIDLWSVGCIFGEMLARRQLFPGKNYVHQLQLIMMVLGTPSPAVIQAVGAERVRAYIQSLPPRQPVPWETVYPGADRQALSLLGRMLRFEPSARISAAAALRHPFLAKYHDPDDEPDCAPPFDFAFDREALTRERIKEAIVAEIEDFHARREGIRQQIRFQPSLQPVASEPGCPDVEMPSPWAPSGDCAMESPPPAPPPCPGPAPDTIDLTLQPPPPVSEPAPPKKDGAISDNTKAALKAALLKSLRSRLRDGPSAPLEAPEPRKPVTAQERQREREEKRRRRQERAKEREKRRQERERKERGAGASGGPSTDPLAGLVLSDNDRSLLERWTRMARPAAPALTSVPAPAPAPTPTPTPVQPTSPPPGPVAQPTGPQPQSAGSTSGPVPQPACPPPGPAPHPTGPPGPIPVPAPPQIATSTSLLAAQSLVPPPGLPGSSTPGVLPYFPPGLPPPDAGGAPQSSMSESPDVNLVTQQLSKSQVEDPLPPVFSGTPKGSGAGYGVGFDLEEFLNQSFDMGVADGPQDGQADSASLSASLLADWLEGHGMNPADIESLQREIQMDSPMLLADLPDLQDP
# [7] = growth inhibition of GSK3B-pretreated HCT116 cells – cell-based, CellTiter-Glo, 0.2 to 20 µM (AID 1117336;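 active means compounds lowering colon cancer cell viability after pretreatment blocking the GSK3B kinase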); conditions: HCT116 viability after GSK3B inhibitor, at 20 µM, stronger effect = higher value
# [8] = inhibition of endothelial tube formation, primary screen, imaging, VEGF stimulated, CD31 staining, tube area, NPC library (AID 1117340;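 active means compound that reduces growth-factor-driven endothelial tube area in a mixed cell culture, no cutoff stated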); conditions: VEGF-stimulated ADSC/ECFC co-culture, at 10 µM, stronger effect = higher value
# [9] = HCT116 colon cancer cell growth inhibition, primary screen, CellTiter-Glo luminescence, NPC library (AID 1117342;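 active means compounds that lower survival of HCT116 colon cancer cells in the luminescence readout, no numeric limit stated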); conditions: at 20 µM (top of the series)
# [10] = CellTiter-Glo luminescent readout of SW480 viability loss, NPC library primary (AID 1117343;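 active means compounds that lower viability of the colon cancer cells in the luminescence readout, with no numeric limit stated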); conditions: CellTiter-Glo luminescence; at 20 µM (top of the series) unless noted
# [11] = decreased DLD-1 cellular survival, CellTiter-Glo luminescent readout, NPC compound collection, primary HTS (AID 1117346;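 active means compounds that lower survival of DLD-1 colon cancer cells in the luminescence readout, no cutoff given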); conditions: DLD-1 viability, CellTiter-Glo luminescence; at 20 µM (top of the series)
# [12] = survival rescue of mitochondrial mutant cells in low glucose, primary screen, MELAS cybrids, Rieske KO mouse fibroblasts, CellTiter-Glo (AID 1508586;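 active means mean z-score across replicates of 1.96 or higher in either the MELAS or the Rieske mutant cell line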;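 further: z relative to plate mean and SD of compound and empty wells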)
# [13] = viability rescue of complex I mutant cybrids, primary screen, cell-based, galactose medium, ATP luminescence (AID 1645843;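 active means z-score of at least 1.8 in each of two replicates, scored against plate mean and spread of sample wells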;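 further: positive z means more ATP and so rescue of galactose-driven cybrid death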); conditions: complex I mutant cybrid cells, 72 h, stronger effect = higher value
# [14] = target: 6-phosphogluconate dehydrogenase, decarboxylating (Homo sapiens) (UniProt P52209); assay: 6PGD enzyme inhibitors, primary screen, biochemical, human, recombinant enzyme, NADPH absorbance (AID 1159550;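 active means at least 20% inhibition of 6-phosphogluconate dehydrogenase activity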); conditions: recombinant 6PGD, NADPH absorbance 341 nm; at 10 µM; stronger effect = higher value
# 6-phosphogluconate dehydrogenase, decarboxylating (Homo sapiens), sequence (P52209 whole entry, looked up): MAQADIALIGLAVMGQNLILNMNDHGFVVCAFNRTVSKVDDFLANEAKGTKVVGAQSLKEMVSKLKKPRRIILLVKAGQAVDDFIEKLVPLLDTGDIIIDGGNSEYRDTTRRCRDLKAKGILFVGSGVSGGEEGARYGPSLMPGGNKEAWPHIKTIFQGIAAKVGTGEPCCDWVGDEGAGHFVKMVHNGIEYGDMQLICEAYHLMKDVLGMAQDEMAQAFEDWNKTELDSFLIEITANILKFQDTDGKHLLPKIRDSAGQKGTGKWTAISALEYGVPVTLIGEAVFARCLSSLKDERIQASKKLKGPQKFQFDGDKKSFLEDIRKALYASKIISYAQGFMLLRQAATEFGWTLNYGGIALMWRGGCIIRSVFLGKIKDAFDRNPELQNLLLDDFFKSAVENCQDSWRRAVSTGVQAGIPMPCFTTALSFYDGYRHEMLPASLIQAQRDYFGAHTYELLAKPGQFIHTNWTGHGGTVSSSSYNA
# [15] = differential killing of epithelial or mesenchymal cells, primary screen, imaging, PC-3E GFP, TEM4-18 mCherry, co-culture (AID 1345086;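 active means compounds killing one labelled cell type while sparing the other, by normalised counts and ratio limits, not self-fluorescent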;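 further: cells exposed to compound for 72 h before imaging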;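 on red/green cell ratio (normalised): normalised mesenchymal count divided by normalised epithelial count so high means epithelial killing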); conditions: imaging cell counts, at 1 µM
# [16] = stronger effect = lower value, cell number ratio, induced over uninduced
# [17] = measured here: relative caspase fold change +Dox/-Dox
# [18] = measured here: total cells with miR-34 induction, stronger effect = lower value
# [19] = measured here: total cells without miR-34 induction
smiles,measurement,setting,value
O=C(O)CCC(=O)OC[C@@H](NC(=O)C(Cl)Cl)[C@H](O)c1ccc([N+](=O)[O-])cc1,nuclear beta-catenin stimulation,[1]; at 10 µM,2.4% (inactive)
same,nuclear beta-catenin stimulation,"[1]; stimulation, at 2 µM",0.4%
same,insulin secretion stimulation,[2],0% (inactive)
same,GLP1 secretion stimulation,[3],4.4% (inactive)
same,fold change,[4]; [16],0.886 (inactive)
same,fold change,[4]; [17],1.1
same,cell count,[4]; [18],11000
same,cell count,[4]; [19],12500
same,remaining NAD,[5],10 nM (inactive)
same,luciferase signal,[6],44 AU (inactive)
CCOC(=O)[C@H](CCc1ccccc1)N[C@@H](C)C(=O)N1C(=O)N(C)C[C@H]1C(=O)O,nuclear beta-catenin stimulation,[1]; at 10 µM,0% (inactive)
same,nuclear beta-catenin stimulation,"[1]; stimulation, at 2 µM",-1.6%
same,insulin secretion stimulation,[2],0% (inactive)
same,GLP1 secretion stimulation,[3],2% (inactive)
C[C@H](O)CN(C)C,nuclear beta-catenin stimulation,[1]; at 10 µM,-0.1% (inactive)
same,nuclear beta-catenin stimulation,"[1]; stimulation, at 2 µM",1.5%
same,insulin secretion stimulation,[2],0.35% (inactive)
same,GLP1 secretion stimulation,[3],-2.5% (inactive)
FC(F)(F)C(F)(F)C(F)(F)C(F)(F)C(F)(F)C(F)(F)C(F)(F)C(F)(F)Br,nuclear beta-catenin stimulation,[1]; at 10 µM,-0.6% (inactive)
same,nuclear beta-catenin stimulation,"[1]; stimulation, at 2 µM",11.4%
same,viability decrease,[7],8.2% (inactive)
same,tube area decrease,[8],-4.5% (inactive)
same,inhibition of viability,[9],12.1% (inactive)
same,viability decrease (inhibition),[10],-4.8% (inactive)
same,viability decrease (inhibition),[11],7.2% (inactive)
COc1ccc2c(c1)c1c3n2CCN(C)C3=NCC1,nuclear beta-catenin stimulation,[1]; at 10 µM,1.3% (inactive)
same,nuclear beta-catenin stimulation,"[1]; stimulation, at 2 µM",0.5%
same,insulin secretion stimulation,[2],1.05% (inactive)
same,GLP1 secretion stimulation,[3],6.4% (inactive)
C=CC(C)(O)CCC=C(C)CCC=C(C)C (centres undefined),nuclear beta-catenin stimulation,[1]; at 10 µM,2.7% (inactive)
same,nuclear beta-catenin stimulation,"[1]; stimulation, at 2 µM",-0.9%
same,insulin secretion stimulation,[2],-0.2% (inactive)
same,GLP1 secretion stimulation,[3],9.7% (inactive)
CNS(=O)(=O)CCc1ccc2[nH]cc(C3CCN(C)CC3)c2c1,nuclear beta-catenin stimulation,[1]; at 10 µM,0.7% (inactive)
same,nuclear beta-catenin stimulation,"[1]; stimulation, at 2 µM",0.4%
same,insulin secretion stimulation,[2],0.5% (inactive)
same,GLP1 secretion stimulation,[3],-4.5% (inactive)
same,fold change,[4]; [16],1.03 (inactive) and 0.889 (inactive)
same,fold change,[4]; [17],0.856 and 0.863
same,cell count,[4]; [18],10300 and 7800
same,cell count,[4]; [19],9960 and 8780
same,z-score,"[12]; MELAS cybrid survival, CellTiter-Glo 48 h, stronger effect = higher value",-0.419 (inactive)
same,z-score,"[12]; Rieske KO mouse fibroblast survival, CellTiter-Glo 72 h",0.51
same,z-score,[13],-0.035 (inactive)
CCC1Nc2cc(Cl)c(S(N)(=O)=O)cc2S(=O)(=O)N1 (centres undefined),nuclear beta-catenin stimulation,[1]; at 10 µM,-0.1% (inactive)
same,nuclear beta-catenin stimulation,"[1]; stimulation, at 2 µM",-1.8%
same,insulin secretion stimulation,[2],0.25% (inactive)
same,GLP1 secretion stimulation,[3],2% (inactive)
COc1ccc(/C=N/NC(=O)c2ccncc2)cc1OC,nuclear beta-catenin stimulation,[1]; at 10 µM,3.6% (inactive)
same,nuclear beta-catenin stimulation,"[1]; stimulation, at 2 µM",8%
same,viability decrease,[7],2.5% (inactive)
same,tube area decrease,[8],12.2% (inactive)
same,inhibition of viability,[9],11.9% (inactive)
same,viability decrease (inhibition),[10],-1% (inactive)
same,viability decrease (inhibition),[11],-0.1% (inactive)
Cc1c(C)c2c(c(C)c1O)CC[C@@](C)(CCC[C@H](C)CCC[C@H](C)CCCC(C)C)O2,nuclear beta-catenin stimulation,[1]; at 10 µM,0.1% (inactive)
same,nuclear beta-catenin stimulation,"[1]; stimulation, at 2 µM",0.4%
same,insulin secretion stimulation,[2],1% (inactive)
same,GLP1 secretion stimulation,[3],4.7% (inactive)
same,inhibition,[14],-20.7% (inactive)
same,fold change,[4]; [16],0.864 (inactive)
same,fold change,[4]; [17],1.16
same,cell count,[4]; [18],7550
same,cell count,[4]; [19],8740
same,remaining NAD,[5],10 nM (inactive)
CCCCC(CC)COC(=O)CC(C(=O)OCC(CC)CCCC)S(=O)(=O)O (centres undefined),nuclear beta-catenin stimulation,[1]; at 10 µM,2.7% (inactive)
same,nuclear beta-catenin stimulation,"[1]; stimulation, at 2 µM",-0.9%
same,insulin secretion stimulation,[2],-1.3% (inactive)
same,GLP1 secretion stimulation,[3],84.6% (active)
same,red/green cell ratio (normalised),"[15]; actives lie on both sides, counts scaled to control wells, 1 = unselective",0.91 (inactive)
same,normalised cell number,[15]; measured here: epithelial PC-3E GFP cell survival,0.99
same,normalised cell number,[15]; measured here: mesenchymal TEM4-18 mCherry cell survival,0.9
same,fold change,[4]; [16],0.854 (inactive)
same,fold change,[4]; [17],1.07
same,cell count,[4]; [18],8120
same,cell count,[4]; [19],9510
same,remaining NAD,[5],10 nM (inactive)
Cc1cc(OI)c(C(C)C)cc1-c1cc(C(C)C)c(OI)cc1C,nuclear beta-catenin stimulation,[1]; at 10 µM,0% (inactive)
same,nuclear beta-catenin stimulation,"[1]; stimulation, at 2 µM",5.1%
same,viability decrease,[7],13.9% (inactive)
same,tube area decrease,[8],4.7% (inactive)
same,inhibition of viability,[9],-41.6% (inactive)
same,viability decrease (inhibition),[10],10.4% (inactive)
same,viability decrease (inhibition),[11],18.8% (inactive)
